SSB-PriA inh – inhibitors of Klebsiella pneumoniae PriA binding to SSB C-terminal tail | AlphaScreen SSBct-PriA binding, biotinylated peptide | inhibition, % at 33 µM | 0.6% of 430,000 active; in the data active = inhibition mostly above about 37%, no sharp cut-off; inactive = mostly below about 20%;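 also: plate controls were negative control peptide for no effect and reference peptide for full effect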
RecA intein inh – inhibitors of M. tuberculosis RecA intein splicing; AID 2221; inhibition, % (test concentration not listed); 0.75% of 290,000 active; P9WHJ3; cell-free RecA intein splicing, fluorescence; in the data active = inhibition above about 30%; inconclusive = no clear call, values can overlap the other calls;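 also: 0% = vehicle wells and 100% = reference inhibitor control wells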
BJeLR viability – kills HRASV12-expressing BJeLR cells; BJeLR (HRASV12) viability, CellTiter-Glo ATP luminescence, 48 h; inhibition, % (test concentration not listed); 0.17% of 300,000 active; AID 1554; in the data active = inhibition above about 50%; inconclusive = no clear call, values can overlap the other calls
PfHsp40 yeast – compounds rescuing yeast from Plasmodium falciparum HSP40 toxicity; S. cerevisiae expressing PfHsp40, growth rescue, ATP luminescence; growth rescue, % at 12.5 µM; 0.68% of 340,000 active; AID 504582; in the data active = growth rescue above about 28%, passing the limit was not always enough; inconclusive = no clear call, values can overlap the other calls;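 also: yeast W303a lacking pdr1 and pdr3 grown in galactose medium; growth measured after three days at 30 °C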
PrPC TRFRET – cell surface PrPC inhibition, primary TR-FRET screen; 0.43% of 370,000 active; P04156; TR-FRET read-out; inhibition, % at 13.8 µM; in the data active = inhibition above about 24%; also: 0% = median of the test wells and 100% = reference compound wells
PrP 5UTR inh – suppresses PrP 5' UTR mRNA reporter expression. cell-based PrP 5' UTR mRNA reporter, plate reader. inhibition, % (test concentration not listed). 0.35% of 340,000 active. AID 488862; in the data active = inhibition above about 52%; also: 0 = median of the neutral control wells
* hit, by the source's call; ? = inconclusive; . = not tested or not shown; ! = not confirmed by another sample. The list is not random: actives were taken first. Their share in the collection is about 1.9%.

SMILES	SSB-PriA inh	RecA intein inh	BJeLR viability	PfHsp40 yeast	PrPC TRFRET	PrP 5UTR inh
C=CCn1c(SCC(=O)Nc2cccc(-c3nc4ccccc4s3)c2)nc2scc(-c3ccccc3Cl)c2c1=O	-7	.	.	.	.	.
CC(C)(C)CC(C)(C)NC(=S)Nc1ccc2nc(-c3ccccn3)c(-c3ccccn3)nc2c1	-1	-87	-2	2	3	-14
Cc1cc(C(=O)NCCn2ccnc2-c2ncccn2)no1	-7	.	.	.	.	.
O=C(NCCc1c[nH]c2ccccc12)c1csc(Nc2ccccc2)n1	28*	.	.	.	.	.
O=C1C(=O)c2c(C(=O)c3ccccc3)coc2-c2ccccc21	-5	8	-10	8	1	-72
Oc1c(Br)cc(Br)cc1Oc1ccc(Br)cc1Br	.	39*	10	.	.	.
CCOC(=O)Cc1csc(NC(=O)c2csc(-c3cc4ccccc4[nH]3)n2)n1	-2	.	.	.	.	.
COc1ccc(-c2cc(=O)c3ccccc3o2)cc1	-2	3	7	0	9	-87
COc1cc2cnc(-c3ccccc3)c(-c3cccc(C(F)(F)F)c3)c2cc1OC	45*	.	.	9	3	-1
CNC(=O)c1c(NC(=O)c2cc(Cl)ccc2[N+](=O)[O-])sc2c1CCC2	12	.	.	.	.	.
C#CCn1c(=NC(=O)c2cccc(Br)c2)sc2cc(S(N)(=O)=O)ccc21	-4	.	.	.	.	.
Cc1cccc(C)c1NC(=S)N=Nc1c(O)n(C)c2ccc(S(=O)(=O)N3CCOCC3)cc12	-5	46*	-3	0	-7	-20
Cc1cc(N=Nc2ccc(Cl)cc2)cc(CN2CCCC2)c1O	72*	9	-6	-1	2	-26
O=C(O)c1ccc2c(c1)C(=O)/C(=C\c1ccco1)C2=O	5	0	2	-1	1	-7
CCN1/C(=C\C=C\c2sc3ccccc3[n+]2CC)Sc2ccccc21	56*	.	.	.	.	.
c1ccc(Oc2nc(-c3ccccn3)nnc2-c2ccccc2)cc1	103*	.	.	.	.	.
COc1cccc(CNc2ncnc3ccc(-c4c(C)noc4C)cc23)c1	-7	.	.	33*	16	5
Cc1cc(C)cc(NC(=O)NCCn2nc(-c3cccs3)ccc2=O)c1	-12	.	.	.	.	.
O=C(Nc1cnc(N2CCN(c3ccccc3)CC2)nc1)c1cccc2ccccc12	-22	.	.	.	.	.
CC(C)C(=O)Nc1nc(-c2ccccn2)cs1	74*	.	.	.	.	.
O=[N+]([O-])c1cc(Cl)c(O)c2ncccc12	86*!	6	6	24	-3	-17
CCCCC/C=C/C1=CC(=O)C[C@H](c2ccc(OC)cc2)C1	-9	.	.	44*	-1	-2
COCCN=c1scc(-c2cc(OC)ccc2OC)n1N=Cc1c[nH]c2ccccc12	66*	.	.	.	.	.
COc1ccccc1/C=C1\SC(=S)N(CCC(=O)NCCCn2ccnc2)C1=O	21	3	78*	2	-16	-1
CCOC(=O)/C=C/C(=O)Nc1ccc(S(=O)(=O)Nc2nc(C)cc(C)n2)cc1	1	.	.	.	.	.
SMILES	SSB-PriA inh	RecA intein inh	BJeLR viability	PfHsp40 yeast	PrPC TRFRET	PrP 5UTR inh
CSc1ccccc1OCc1cc(C(=O)N2CCN(c3ccccc3)CC2C)no1 (stereo not drawn)	-11	7	2	1	-7	-55
CC1Cc2ccccc2N1C(=O)c1ccc(N2CCCCC2)c([N+](=O)[O-])c1 (stereo not drawn)	31	12	9	0	-5	-2
O=C(NCc1ccc(Cl)cc1)N1CC(n2cc(-c3ccccc3)nn2)C1	-15	.	.	.	.	.
C=CC[C@@H](Cc1ccc(F)cc1)C(=O)OC[C@H]1CCCN1C(=O)[C@@H](CC=C)CC(=O)N[C@H](CO)Cc1ccccc1	0	.	.	15	-2	-10
C=CCc1ccc(/C=N\Nc2ccc(-n3ccnc3)nn2)cc1	-14	.	.	.	.	.
CN1/C(=C/C(=S)NC(=O)C2(C)CC2(Cl)Cl)C(C)(C)c2ccccc21 (stereo not drawn)	71*	-6	11	1	18	-6
CCOc1ccc2ccccc2c1C(=O)Nc1cc(-n2cccn2)ncn1	-19	.	.	.	.	.
COc1cc(OC)cc(-c2nnc(Sc3ccc(C=O)cc3[N+](=O)[O-])o2)c1	.	52*	7	.	.	.
CC1CCc2c(sc(Nc3nc4c(F)cccc4s3)c2C(N)=O)C1 (stereo not drawn)	51*!	0	0	-1	6	-19
Cc1ccc(O)c(Nc2nc(-c3ccccc3)nc3ccccc23)c1	-8	-1	-9	0	2	-9
COc1ccccc1/C=C/CN1CCC(n2nccc2NC(=O)CCc2ccccc2)CC1	102*	3	5	-2	-1	-18
CN(C)S(=O)(=O)c1ccc2c(c1)nc(CCC(=O)NCC1CCCCC1)n2C	-2	2	2	0	6	-27
CCCc1cc(=O)oc2c(CNc3ccc(OCC)cc3)c(O)ccc12	9	-42	8	48*	1	-11
CCCN1CCCc2cc(CCNS(=O)(=O)c3ccc(OC)cc3C)ccc21	52*	.	.	.	.	.
O=c1c(CO)cc(CO)cc(CO)c1O	-15	-3	2	422*	-8	-14
COc1ccc(NC(=O)c2c(OC)cccc2OC)c(OC)c1	67*	16	-2	-1	-12	-12
CC1=NNC(=O)/C1=C\c1cn(-c2ccccc2)nc1-c1ccc(Cl)cc1	-13	90*	36	0	-3	-23
COc1cccc2cc(C(=O)Nc3ccc(-c4nc5ccccc5o4)cc3)oc12	-4	.	.	.	.	.
Oc1ccc(/C=N/N=C/c2ccc(O)c(O)c2)cc1O	.	-6	4	1	4	8
CCc1ccc(C(=O)NNc2cc(Cl)cc(Cl)c2)cc1	1	4	1	0	14	-11
CC1CCN(S(=O)(=O)c2ccc3c(c2)oc(=O)n3CC(=O)N2c3ccccc3CC2C)CC1 (stereo not drawn)	98*	0	-2	0	0	-5
COc1cc(C(=O)Nc2nc(C(C)(C)C)cs2)cc(OC)c1OC	-18	.	.	.	.	.
CCC(C)c1ccccc1OCC(O)CN1CCN(CCN2C(=O)c3cccc4cccc(c34)C2=O)CC1 (stereo not drawn)	46*!	.	.	.	.	.
O=C(N/N=C/C=C/c1ccco1)c1cccc([N+](=O)[O-])c1	.	-1	5	1	-11	7
CC1CCc2c(sc3c2C(=O)NC(c2ccccn2)N3)C1 (stereo not drawn)	67*	.	.	.	.	.
SMILES	SSB-PriA inh	RecA intein inh	BJeLR viability	PfHsp40 yeast	PrPC TRFRET	PrP 5UTR inh
O=C(Nc1nnc(Cc2cccs2)o1)c1ccc2ncsc2c1	71*	.	.	.	.	.
COc1cnc(-c2ccccn2)nc1Oc1ccc(F)cc1	109*	.	.	.	.	.
CC1CC1C(=O)Nc1nc(-c2ccccn2)cs1 (stereo not drawn)	60*	1	1	3	-1	-21
O=[N+]([O-])c1cc(O)cc2cccnc12	32	.	.	.	.	.
COc1cccc(-n2ccnc2SCC(=O)N2CCCc3ccccc32)c1	30	3	-19	-1	-4	-4
COc1ccc(NC(=S)NN=C2CC(C)(C)Oc3ccc(O)cc32)cc1	47*	.	.	.	.	.
O=C(/C=C/c1cccc2ccccc12)c1ccncc1	8	6	71*	-2	18	-14
Cc1nn(-c2ccccc2)c2c1C(=NO)CC(C)(C)C2	8	.	.	.	.	.

High-throughput results deposited in PubChem by several laboratories.
